Laboratory results reported in PMC9911399, “Two distinct binding modes provide the RNA-binding protein RbFox with extraordinary sequence specificity”.
Residue numbers refer to the chain shown, from its start. The full ranking holds about 16,000 sequences; the median of “ka relative to ugcaugu” is about 0.0091, and the highest 2% start at about 0.032. The full list was thinned out, with the highest values kept by preference.

T1: RBFOX1 RRM (Homo sapiens, UniProt Q9NWB1 109-208)
T1 sequence: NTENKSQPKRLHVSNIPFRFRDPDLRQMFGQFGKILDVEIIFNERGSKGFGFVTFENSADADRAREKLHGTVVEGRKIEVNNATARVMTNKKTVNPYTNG

B1: UCUCAAU (DNA:RNA)
RNA: GGGAGACCGGAAUUCAGAUUGUCCUCUCAAUUUAAAUCCCGUCGUAGCCACCA
DNA 1: CAATCTGAATTCCGGTCTCCC
DNA 2: TGGTGGCTACGACGGGATT
B2: CGUCACC (DNA:RNA)
RNA: B1 RNA with U25C, C26G, A30C, U31C
DNA 1: CAATCTGAATTCCGGTCTCCC
DNA 2: TGGTGGCTACGACGGGATT
B3: GACAUGU (DNA:RNA)
RNA: B1 RNA with U25G, C26A, U27C, C28A, A29U, A30G
DNA 1: CAATCTGAATTCCGGTCTCCC
DNA 2: TGGTGGCTACGACGGGATT
B4: GACACAU (DNA:RNA)
RNA: B1 RNA with U25G, C26A, U27C, C28A, A29C
DNA 1: CAATCTGAATTCCGGTCTCCC
DNA 2: TGGTGGCTACGACGGGATT
B5: GAACACU (DNA:RNA)
RNA: B1 RNA with U25G, C26A, U27A, A30C
DNA 1: CAATCTGAATTCCGGTCTCCC
DNA 2: TGGTGGCTACGACGGGATT
B6: AGUUCUC (DNA:RNA)
RNA: B1 RNA with U25A, C26G, C28U, A29C, A30U, U31C
DNA 1: CAATCTGAATTCCGGTCTCCC
DNA 2: TGGTGGCTACGACGGGATT
B7: CUCUCGG (DNA:RNA)
RNA: GGGAGACCGGAAUUCAGAUUGUCCCUCUCGGUUAAAUCCCGUCGUAGCCACCA
DNA 1: CAATCTGAATTCCGGTCTCCC
DNA 2: TGGTGGCTACGACGGGATT
B8: GAGGGCA (DNA:RNA)
RNA: GGGAGACCGGAAUUCAGAUUGUCCGAGGGCAUUAAAUCCCGUCGUAGCCACCA
DNA 1: CAATCTGAATTCCGGTCTCCC
DNA 2: TGGTGGCTACGACGGGATT
B9: UGCACGC (DNA:RNA)
RNA: B7 RNA with C25U, U26G, U28A, G31C
DNA 1: CAATCTGAATTCCGGTCTCCC
DNA 2: TGGTGGCTACGACGGGATT
B10: UGCACAA (DNA:RNA)
RNA: B7 RNA with C25U, U26G, U28A, G30A, G31A
DNA 1: CAATCTGAATTCCGGTCTCCC
DNA 2: TGGTGGCTACGACGGGATT
B11: ACGCUGC (DNA:RNA)
RNA: B1 RNA with U25A, U27G, A29U, A30G, U31C
DNA 1: CAATCTGAATTCCGGTCTCCC
DNA 2: TGGTGGCTACGACGGGATT
B12: UGUCUGC (DNA:RNA)
RNA: B1 RNA with C26G, A29U, A30G, U31C
DNA 1: CAATCTGAATTCCGGTCTCCC
DNA 2: TGGTGGCTACGACGGGATT
B13: UGCACGG (DNA:RNA)
RNA: B7 RNA with C25U, U26G, U28A
DNA 1: CAATCTGAATTCCGGTCTCCC
DNA 2: TGGTGGCTACGACGGGATT
B14: UGCACCA (DNA:RNA)
RNA: B7 RNA with C25U, U26G, U28A, G30C, G31A
DNA 1: CAATCTGAATTCCGGTCTCCC
DNA 2: TGGTGGCTACGACGGGATT
B15: UGCCCGG (DNA:RNA)
RNA: B7 RNA with C25U, U26G, U28C
DNA 1: CAATCTGAATTCCGGTCTCCC
DNA 2: TGGTGGCTACGACGGGATT
B16: UGCACGA (DNA:RNA)
RNA: B7 RNA with C25U, U26G, U28A, G31A
DNA 1: CAATCTGAATTCCGGTCTCCC
DNA 2: TGGTGGCTACGACGGGATT
B17: ACCACGG (DNA:RNA)
RNA: B7 RNA with C25A, U26C, U28A
DNA 1: CAATCTGAATTCCGGTCTCCC
DNA 2: TGGTGGCTACGACGGGATT
B18: UUCUUAU (DNA:RNA)
RNA: B7 RNA with C25U, C29U, G30A, G31U
DNA 1: CAATCTGAATTCCGGTCTCCC
DNA 2: TGGTGGCTACGACGGGATT
B19: UGAUCGU (DNA:RNA)
RNA: B7 RNA with C25U, U26G, C27A, G31U
DNA 1: CAATCTGAATTCCGGTCTCCC
DNA 2: TGGTGGCTACGACGGGATT
B20: CCACUCA (DNA:RNA)
RNA: B8 RNA with G25C, A26C, G27A, G28C, G29U
DNA 1: CAATCTGAATTCCGGTCTCCC
DNA 2: TGGTGGCTACGACGGGATT

target: T1, RBFOX1 RRM; assay: EMSA; HiTS-Eq, 1 nM pool, 10 min; buffer printed only for the single-RNA assays: 10 mM Tris pH 7.5, 150 mM NaCl, 3.4 mM EDTA, 0.001% NP-40, 30 C; settings: tags: His6 N-terminal (pET28a); label: 5' 32P
How it was run: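 These values rest on relative association constants, computed from read-count changes of each RNA species versus the control reaction and normalised to the cognate motif. Reads came from free RNA recovered by 8% native PAGE after purified RbFox RRM (wild type or mutant) at increasing concentrations was equilibrated for 10 min in 50 µL with 1 nM of a 5′-radiolabelled pool with 7 randomized nucleotides and DNA-annealed flanks.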

Binder | binding signal
B1 | 0.0038 KA relative to UGCAUGU
B2 | 0.00293 KA relative to UGCAUGU
B3 | 0.0153 KA relative to UGCAUGU
B4 | 0.000474 KA relative to UGCAUGU
B5 | 0.00588 KA relative to UGCAUGU
B6 | 0.0138 KA relative to UGCAUGU
B7 | 0.0101 KA relative to UGCAUGU
B8 | 0.0138 KA relative to UGCAUGU
B9 | 0.252 KA relative to UGCAUGU
B10 | 0.00911 KA relative to UGCAUGU
B11 | 0.0121 KA relative to UGCAUGU
B12 | 0.0316 KA relative to UGCAUGU
B13 | 0.077 KA relative to UGCAUGU
B14 | 0.00925 KA relative to UGCAUGU
B15 | 0.0184 KA relative to UGCAUGU
B16 | 0.0767 KA relative to UGCAUGU
B17 | 0.0054 KA relative to UGCAUGU
B18 | 0.00377 KA relative to UGCAUGU
B19 | 0.0285 KA relative to UGCAUGU
B20 | 0.0037 KA relative to UGCAUGU
